Only a selection was taken, and hits are over-represented in it overall.
HDAC3 inh: inhibitors of human histone deacetylase 3. O15379. inhibition, % at 8.3 µM. recombinant HDAC3, fluorogenic peptide/trypsin coupled, fluorescence. AID 2718. actives 0.15% (n = 320,000); in the data active = inhibition above about 26%, passing the limit was not always enough; inconclusive = no clear call, values can overlap the other calls
NPR1 activator: GC-A (human) enzyme activation; P16066; HEK293 GC-A cells, cGMP TR-FRET, EC30 ANP; 0% at EC30 ANP, 100% saturating ANP; activation, % at 10 µM; actives 0.14% (n = 370,000); AID 1671463; in the data active = activation above about 40%
ALR inh: blocks human ALR sulfhydryl oxidase activity | AID 485317 | actives 3.8% (n = 290,000) | purified ALR, DTT oxidation, H2O2 HRP-luminol luminescence | P55789 | inhibition, % (test concentration not listed);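 active = mean replicate inhibition above about 79%, with every replicate also reaching it, limit read from the data; inconclusive = only one of the two criteria met; inactive = mean below limit and not every replicate reaching it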
GC-B act: GC-B (human) receptor activation. P20594. HEK293-GC-B cells, CNP EC30, cGMP TR-FRET; 0% at EC30 CNP, 100% saturating CNP. activation, % at 10 µM. actives 0.11% (n = 370,000). AID 1920062;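 active = activation at 10 µM reaching about 35% in either raw or pattern-adjusted values, limit read from the data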
Target sequence (P20594 whole entry, looked up): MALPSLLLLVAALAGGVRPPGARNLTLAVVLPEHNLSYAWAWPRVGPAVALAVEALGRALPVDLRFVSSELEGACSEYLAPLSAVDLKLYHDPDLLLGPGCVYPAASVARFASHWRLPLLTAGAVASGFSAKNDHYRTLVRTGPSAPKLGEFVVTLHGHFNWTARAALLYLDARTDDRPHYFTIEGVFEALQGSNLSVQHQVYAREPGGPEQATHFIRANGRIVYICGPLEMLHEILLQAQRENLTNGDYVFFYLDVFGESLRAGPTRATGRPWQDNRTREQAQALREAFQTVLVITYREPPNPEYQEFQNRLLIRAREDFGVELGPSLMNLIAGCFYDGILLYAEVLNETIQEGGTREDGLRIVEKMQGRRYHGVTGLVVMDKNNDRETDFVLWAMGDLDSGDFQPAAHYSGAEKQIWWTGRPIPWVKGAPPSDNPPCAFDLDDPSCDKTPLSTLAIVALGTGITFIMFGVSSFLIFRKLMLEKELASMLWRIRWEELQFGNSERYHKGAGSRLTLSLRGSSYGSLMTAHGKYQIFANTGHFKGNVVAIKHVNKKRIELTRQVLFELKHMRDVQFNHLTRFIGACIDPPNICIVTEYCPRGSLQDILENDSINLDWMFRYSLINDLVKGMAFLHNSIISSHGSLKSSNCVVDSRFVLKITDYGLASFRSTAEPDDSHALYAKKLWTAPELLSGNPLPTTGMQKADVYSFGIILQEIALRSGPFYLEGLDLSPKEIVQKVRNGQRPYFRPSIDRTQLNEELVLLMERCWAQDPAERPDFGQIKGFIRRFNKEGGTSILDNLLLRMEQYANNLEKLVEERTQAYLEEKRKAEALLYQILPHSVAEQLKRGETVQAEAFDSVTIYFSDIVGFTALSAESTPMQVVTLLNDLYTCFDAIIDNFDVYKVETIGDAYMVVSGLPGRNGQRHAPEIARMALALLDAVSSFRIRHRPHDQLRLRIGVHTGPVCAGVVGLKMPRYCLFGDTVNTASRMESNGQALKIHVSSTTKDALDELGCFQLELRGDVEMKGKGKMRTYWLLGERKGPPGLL
Of the large screens only hits and unclear results are named; the others gave an inactive call.

COc1ccc(/C=N/NC(=O)c2cccc(S(=O)(=O)N3CCCC3)c2)cc1O	ALR inh 97.2
CN(c1ccc(Br)cc1)S(=O)(=O)c1ccc2[nH]cc(C(=O)NCCN3CCOCC3)c(=O)c2c1	none
Cc1c(O)c(CN2CCCC2)cc2c1oc(=O)c1ccccc12	ALR inh 85.1
O=C(CC1SC(=O)N(c2ccccc2)C1=O)Nc1ccc(Br)cc1 (stereo not given)	HDAC3 inh 50
CC1=[N+](C)N(c2ccccc2)C(=O)C1N=Cc1c(Cl)cccc1Cl (stereo not given)	none
O=c1c(Br)c(N2CCCCC2)cnn1-c1ccccc1	none
O=C(Nc1ccccc1C(=O)Nc1ccccc1C(=O)O)c1ccccc1	ALR inh 97
Cc1ccc(Cn2c(=N)c(C(=O)NCC3CCCO3)cc3c(=O)n4cccc(C)c4nc32)cc1 (stereo not given)	NPR1 activator 40, GC-B act 37
CN(Cc1cccc(F)c1)C(=O)c1ccccc1Sc1ccccc1C#N	none
CC(=O)Nc1ccc(/C=N\NC(=O)CNS(=O)(=O)c2ccc([N+](=O)[O-])cc2)cc1	none
COc1ccc(S(=O)(=O)n2nc(OC(=O)c3cccs3)cc2N)cc1	HDAC3 inh 95.3
CC1=C/C(=N\NC(=S)Nc2cccnc2)CC(C)(C)C1	none (no result: HDAC3 inh, ALR inh)
S=c1[nH]c(-c2ccc(Cl)cc2)cs1	ALR inh 97.1
S=C1Nc2ccccc2CS1	none (no result: HDAC3 inh, ALR inh)
O=C(O)c1ccc(C=Nn2c(-c3ccc(F)cc3)n[nH]c2=S)cc1	none (no result: HDAC3 inh, ALR inh)
c1ccc2c(c1)Nc1ccncc1S2	ALR inh 96
Cn1c(N)c(C(=O)COC(=O)c2ccccc2C(F)(F)F)c(=O)n(C)c1=O	none
CCCCCC(=O)Nc1ccc(-c2csc(N)n2)cc1	ALR inh 99
Oc1ccc(/C=N/Nc2cccc3cccnc23)c(O)c1	ALR inh 84
Cc1nnc2sc(SCC(=O)Nc3cccc(Cl)c3)nn2c1=O	ALR inh 98.1
COc1cc(C2Nn3c(nnc3-c3ccccc3OC)S2)ccc1O (stereo not given)	ALR inh 99
c1cncc(CN=C2Nc3ccccc3CS2)c1	ALR inh 98
CN1c2ccccc2C(O)=C(C(=S)Nc2ccccc2)S1(=O)=O	none
CN1/C(=C\C=C2/SC(=S)N(CC(=O)O)C2=O)C(C)(C)c2ccccc21	ALR inh 98
CC(C)c1ccc(NC2CCCN(C(=O)c3cccnc3)C2)cc1 (stereo not given)	none
CC1(C)Cc2c(sc(NC(=O)c3ccco3)c2C(=O)O)CO1	none
Cc1ccc(C(=O)COC(=O)CN2C(=O)C3C4CCC(C4)C3C2=O)cc1C (stereo not given)	none (no result: HDAC3 inh, ALR inh)
FC(F)(F)c1ccccc1Cc1c(-c2ccco2)nc2c3ccccc3ccn12	none (no result: HDAC3 inh, ALR inh)
COc1ccc(N2CCN(C(CNC(=O)C(=O)NCc3cccnc3)c3ccco3)CC2)cc1 (stereo not given)	none
CCc1n[nH]c(=S)n1/N=C/c1cc(Br)c(O)c(OC)c1	none
Cn1c(=NC(=O)CS(=O)(=O)c2ccccc2)sc2cc(F)ccc21	none (no result: HDAC3 inh, ALR inh)
Cc1cc(-c2cc(NC(=O)Cc3c[nH]c4ccccc34)ccc2N(C)c2cccnc2)ccc1F	none (no result: HDAC3 inh, ALR inh)
Nc1ccccc1NC(=O)c1ccccc1	HDAC3 inh 75 (no result: ALR inh)
C/C(=N\NC(=O)CSc1nc2ccccc2o1)c1cccc(O)c1	none (no result: ALR inh)
COCCn1c(SCC(=O)Nc2cc(C)on2)nnc1-c1ccccc1	none
CCC(OC(=O)c1ccco1)C(=O)NCc1ccc2c(c1)OCO2 (stereo not given)	none (no result: ALR inh)
CC(C)(C)NC(=O)c1ccccc1NC(=O)C1CC(=O)N(C2CCCCC2)C1 (stereo not given)	none
C#CCN1C(=O)[C@]2(OCCC=C[C@H]2C)c2cc(OC)ccc21	none (no result: HDAC3 inh, ALR inh)
COc1ccc(NC(=O)CSc2nc(N)c(C(=O)Nc3ccc(N(C)C)cc3)s2)cc1	ALR inh 98.7 (no result: NPR1 activator, GC-B act)
Cc1cccc(C)c1C(=O)N[C@@H](Cc1ccccc1)C(=O)O	none
CC1CCN(c2nc3c(c(=O)[nH]c(=O)n3C)n2CC(C)CSc2nnnn2-c2ccccc2)CC1 (stereo not given)	none
Nc1c(-c2ccccc2)c(CSc2nc3ccccc3[nH]2)nn1-c1cccc(Cl)c1	ALR inh 90.6
CCCCCCCCN1[C@@H](CC(=O)O)c2ccc(C(F)(F)F)cc2S1(=O)=O	ALR inh 97
CCN(CCCNC(=O)CN(C)S(=O)(=O)c1cccc2nsnc12)c1ccccc1	ALR inh 95.3
COc1cc(/C=N/n2nnnc2N)ccc1O	ALR inh 99.4
CCOc1cccc(C(=O)NC2=NCCS2)c1	none
CN(C(=S)NC(=O)C1CC1)c1ccc(O)cc1	ALR inh 97
O=C(Nc1ccc(Oc2ccsc2C(=O)O)cc1)c1ccccc1F	none (no result: ALR inh)
Cc1noc(C)c1S(=O)(=O)Nc1ccccc1N1CCOCC1	none
Cc1cc(-c2n[nH]c(=S)n2N=Cc2c3ccccc3cc3ccccc23)n[nH]1	none (no result: HDAC3 inh, ALR inh)
Cc1cc2nc(-c3ccc(SCc4ccc(C(=O)O)cc4)nc3)[nH]c2cc1C	ALR inh 98.7
CCN(CC)S(=O)(=O)c1cccc(NC(=O)CSc2nnc(N)s2)c1	ALR inh 98.9
COc1ccc(-n2nnnc2S(=O)(=O)Cc2ccc(C(=O)O)cc2)cc1	ALR inh 97.9
c1csc(CNc2nc(-c3cccs3)nc3ccccc23)c1	ALR inh 95.7
Cc1ccc(N/N=C(\C#N)C(=N)N2CCOCC2)cc1	ALR inh 98
CN1C(=O)/C(=C/c2ccc(C(=O)Nc3ccc(O)cc3C(=O)O)cc2)SC1=S	ALR inh 97.4
O=C(O)c1ccccc1NC(=S)NC(=O)c1cccc2ccccc12	ALR inh 97.9
CCCCOc1ccc(CC(=O)NO)cc1	ALR inh 91
O=C(CSc1cnc2ccccc2n1)c1ccc(F)cc1	ALR inh 97
O=C(O)c1ccc(/C=N/n2cc(-c3ccccc3)[nH]c2=S)cc1	ALR inh 99.1
Nc1ccccc1Nc1ccccc1	ALR inh inconclusive
COCCn1c(-c2ccccc2)nc(=S)c2c1CC(C)(C)OC2	none
Cc1nc2ccc(-c3nc4ccc(N)cc4[nH]3)cc2[nH]1	ALR inh 99.5
CC(O)CNCc1ccccc1C(F)(F)F (stereo not given)	none
NS(=O)(=O)c1ccc(NNC(=O)c2ccccc2)cc1	none
CSc1cccc(NC(=O)Nc2ccccc2)c1	none
COc1ccc(C(=O)NCC(=O)OCC(=O)Nc2cccc(S(=O)(=O)N3CCCC3)c2)cc1	none
O=C(Nc1ccc(S(=O)(=O)Nc2ncccn2)cc1)c1ccc2ncsc2c1	ALR inh 99.0
CCOC(=O)C1=C(N)Oc2cc(O)ccc2C1c1cccc([N+](=O)[O-])c1 (stereo not given)	ALR inh 84.9
CC(C)OCCCNC(=O)Cn1ccc2cc(S(=O)(=O)N3CCCCC3)ccc21	none

High-throughput results from PubChem BioAssay.
